Screening data (PubChem BioAssay)
An excerpt weighted towards active compounds, which were near 2.3% of everything screened.
Tau fluor cs: counter-screen for tau fibril formation inhibitors; tau K18 P301L Alexa594 fluorescence, heparin fibrillization; Potency, µM (doses to about 57.7 µM); 0.93% of 280,000 active; AID 1463; note: nearly all actives have a fitted effect of over 55% in size
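Human K18 P301L tau (15 uM unlabeled plus 0.24 uM Alexa 594-labeled, final) in 100 mM sodium acetate pH 7 was mixed with compound and 20 uM heparin and incubated 6 hr at 37 C.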
USP1 inh: blocks the human USP1/UAF1 deubiquitinase complex | O94782 | recombinant USP1/UAF1, Ub-Rhodamine cleavage fluorescence | Potency, µM (highest dose often 57.1 µM), usual class: inhibitors | 0.23% of 390,000 active; note: nearly all actives have a fitted effect of over 60% in size
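USP1/UAF1 complex (1 nM) preincubated 15 min at room temperature with compound, then Ub-Rho substrate (150 nM final) added. Kinetic fluorescence at 480/540 nm over 6 reads at 60 s intervals; 50 mM HEPES pH 7.8, 0.5 mM EDTA, 0.1 mg/ml BSA, 1 mM TCEP, 0.01% Tween-20.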
Tau fibril FP: tau fibrillization inhibition (FP). P10636. K18 P301L tau heparin fibrillization, Alexa594 FP, 6 h. Potency, µM (highest dose often 57.7 µM), hits mostly inhibitors. 0.39% of 280,000 active. AID 1468; note: nearly all actives have a fitted effect of over 55% in size
Target sequence (P10636 561-689 P618L limits assumed): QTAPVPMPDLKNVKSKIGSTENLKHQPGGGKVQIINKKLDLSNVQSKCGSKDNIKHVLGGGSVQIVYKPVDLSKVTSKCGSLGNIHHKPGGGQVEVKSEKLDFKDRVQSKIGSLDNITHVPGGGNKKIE
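Human K18 P301L fragment (15 uM unlabeled plus 0.24 uM Alexa 594-labeled) in 100 mM sodium acetate pH 7 with compound, aggregation induced by 20 uM heparin for 6 hr at 37 C. ThT (30 uM) added for 1 hr, then Alexa 594 FP read.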
Tau ThT inhib: tau fibrillization inhibition (ThT binding) | recombinant tau K18 P301L, heparin-induced fibrillization, ThT fluorescence | Potency, µM (titrated, usually from 57.4 µM), most hits filed as inhibitors | 2.1% of 270,000 active | AID 1460; note: nearly all actives have a fitted effect of over 55% in size
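ThT emission at 510 nm, taken 1 hr after adding 30 uM dye, quantifies aggregates formed when 20 uM heparin acts on human tau K18 P301L for 6 hr at 37 C.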
FBPA coupling cs: counter-screen for Giardia aldolase inhibitors: coupling enzyme system; coupling enzyme system counterscreen, AmpLite Red fluorescence; activity change, negative = inhibition, % at 58.2 µM, hits read low; 0.67% of 290,000 active; in the data active = activity change below about -30%
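Activity here indicates interference with the coupling reaction, not aldolase inhibition. Compounds at 57.5 uM final met coupling enzymes for 10 min at RT; substrate and AmpLite Red detection followed, with a 525/598 nm fluorescence read after 20 min.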
Numbers stand for hits; . = inactive; ? = inconclusive; / = no result shown; [ ] = dose if it differs, or a comment. Unless noted, calls come from the whole dose curve; as a rule, active = well fitted curve in the direction sought with a large enough effect; inconclusive = small, poorly fitted or top-dose-only effect, or another doubt; inactive = no such curve, though single readings can be large; an effect the other way counts as inactive or inconclusive.

SMILES	Tau fluor cs	USP1 inh	Tau fibril FP	Tau ThT inhib	FBPA coupling cs
Nc1c(C(=O)c2ccccc2)sc(Nc2ccc(Cl)c(Cl)c2)c1C(=O)Nc1ccccc1	?	?	.	20µM	/
Cc1ccc(Cn2nc(C)c(C(=O)NCC(c3ccc(F)cc3)N3CCOCC3)c2Cl)cc1 (configuration not stated)	/	.	/	/	/
CCOc1ccc(Cl)cc1/C=N/NC(=O)CNC(=O)c1ccccc1	.	.	.	.	-37.9
N[C@@]1(C(=O)O)CN[C@@H](C(=O)O)C1	.	/	.	.	/
Cc1cc(C(=O)O)ccc1-n1c(C)cc(/C=C(/C#N)C(=O)Nc2ccccc2)c1C	.	.	.	.	.
Cc1nc(N2CCCCC2)sc1C(=O)c1ccc(Cl)c([N+](=O)[O-])c1	.	/	.	?	.
COc1cc(/C=N/n2cc(-c3ccccc3)[nH]c2=S)cc(OC)c1O	?	.	.	20µM	.
O=[N+]([O-])c1cc(Cl)c(O)c2ncccc12	.	?	.	12.6µM	.
CC1COc2ccccc2C1=O (configuration not stated)	.	/	.	.	.
CC1(OC(=O)c2ccc(Cl)nc2)C(=O)C=C2C=C(c3ccsc3)OC=C2C1=O (configuration not stated)	.	/	.	?	.
Cc1c(C=Nc2ccc(S(=O)(=O)N(C)C)cc2)c(O)[nH]c(=O)c1C#N	/	.	/	/	/
CN1C(=O)CSc2ccc(NC(=O)NCCC3=CCCCC3)cc21	14µM[quencher]	.	?	.	.
Cc1nnc(N/N=C/c2ccc(-c3ccccc3F)o2)n1N	?	.	.	13µM	.
CC(/C=C1\SC(=S)N(C(C(=O)O)c2ccccc2)C1=O)=C\c1ccccc1 (configuration not stated)	.	.	.	31.6µM	.
Oc1ccc(/C=N/Nc2ccc(C(F)(F)F)cn2)cc1	11µM[quencher]	.	.	?	.
C=C(C)COc1ccc(-c2[nH]ncc2-c2ccccc2OC)c(O)c1	15.8µM[quencher]	.	.	?	.
CS(=O)(=O)c1cc([N+](=O)[O-])c(Sc2nc3ccccc3[nH]2)c([N+](=O)[O-])c1	.	.	.	.	-41
CC(=O)c1ccc(-c2ccc(/C=C(/Sc3n[nH]c(C)n3)C(=O)O)o2)cc1	?	.	.	1µM	.
CC(C1CCCC(=O)C1)[N+](=O)[O-] (configuration not stated)	.	/	.	.	.
CCC(=O)N1CCc2cc(Br)cc(S(=O)(=O)N3CCCC(C(=O)N(C)c4ccc(Br)cc4)C3)c21 (configuration not stated)	.	.	.	.	/
CCOc1ccccc1-c1nnc2n1N=C(c1cc(OC)cc(OC)c1)CS2	/	/	/	/	.
COc1cc(C(=O)N2CCNC(=O)C2CC(=O)Nc2ccc(C)c(C)c2)cc(OC)c1OC (configuration not stated)	.	.	.	.	/
CCOC(=O)C1=C(C)n2c(s/c(=C3\C(=O)Nc4ccccc43)c2=O)=NC1c1ccc(OC)cc1 (configuration not stated)	?	.	?	15.8µM	.
CCn1c2ccccc2c2cc(NC(=O)c3ccc(Br)o3)ccc21	?	.	?	13µM	.
Cc1ccc(OCC(=O)c2cc(C)n(-c3ccccc3)c2C)c([N+](=O)[O-])n1	?	.	.	?	.
SMILES	Tau fluor cs	USP1 inh	Tau fibril FP	Tau ThT inhib	FBPA coupling cs
CN1C(=O)/C(=C2\SC(N)=NC2=O)c2ccccc21	.	.	.	?	.
O=C(Nc1ccccc1C(F)(F)F)N1CC=C(c2c[nH]c3ccccc23)CC1	18µM[quencher]	?	.	?	/
Cc1c(C)c2cccnc2c2ncccc12	/	.	/	/	/
COC(=O)c1ccc(NC(=O)Cn2c(=O)nc(-c3ccccc3)c3ccccc32)cc1	.	.	.	.	/
CC(C)CC1=NN2C(=N)/C(=C\c3coc4ccccc4c3=O)C(=O)N=C2S1	?	28.2µM	?	31.6µM	.
O=c1[nH]c(Nc2ccc(F)cc2)cc2ccccc12	?	12.6µM	.	?	-34.2
Cc1ccccc1CNC(=O)c1oc2c(c1C)-c1nn(Cc3ccc(Cl)cc3)cc1CC2	.	.	.	.	/
O=[N+]([O-])c1cc(F)c2cccnc2c1O	.	?	?	7.94µM	.
CN1C(=O)C2(NC(=O)c3ccccc3N2C)c2ccccc21 (configuration not stated)	.	.	.	.	.
COc1ccc(-c2[nH]c(-c3ccc(C)cc3)nc2SCC(=O)Nc2nccs2)cc1	17.8µM[quencher]	.	?	?	.
CCCCOc1ccc(/C(O)=C2/C(=O)C(=O)N(CCCOC)C2c2ccncc2)cc1 (configuration not stated)	.	.	.	.	.
COc1cccc(NS(=O)(=O)c2ccc3c(c2)C2C=CCC2C(c2ccc(C(=O)O)cc2)N3)c1 (configuration not stated)	13µM[quencher]	?	?	14µM	.
CN1N=C(C(=O)N2CCc3c([nH]c4ccccc34)C2c2c(F)cccc2Cl)CCC1=O (configuration not stated)	.	.	.	.	.
CCOc1ccc(-n2c(SCC(=O)N3CCOCC3)nc3c([nH]c4ccccc43)c2=O)cc1	.	.	.	.	/
O=C(C=Cc1cccc(O)c1)c1ccccc1O	/	.	/	/	/
COc1cc(-c2nc3ccc(Cl)cn3c2Nc2ccc3c(c2)OCO3)ccc1O	14µM[quencher]	.	.	?	/
O=C(Cn1c(=O)c2cccn2c2ccccc21)Nc1cc(F)ccc1F	.	.	.	.	/
CC1CCCC/C1=N\Nc1ccc(S(N)(=O)=O)cc1[N+](=O)[O-] (configuration not stated)	.	.	.	16µM	.
CCSC1=NSC2=NC(=O)/C(=C\c3coc4ccccc4c3=O)C(=N)N12	?	22.4µM	.	25.1µM	.
c1cc2c(cc1Nc1nc(-c3ccc4c(c3)OCO4)cs1)OCCO2	8.9µM[quencher]	.	.	3.2µM	.
C=C(C)COc1ccc(-c2[nH]ncc2Oc2ccc(OC)cc2)c(O)c1	7.94µM[quencher]	.	?	?	.
Cc1n[nH]c(=S)n1/N=C/c1ccc(-c2ccc(Cl)cc2)o1	/	.	/	/	/
O=C(Nc1ccncc1)Nc1ccc(F)c(Cl)c1	?	.	?	.	.
CC1CCCCN1C(=O)c1cc(S(=O)(=O)N2CCOCC2)ccc1Cl (configuration not stated)	/	.	/	/	/
Cc1ccccc1NCC(=O)N/N=C/c1c[nH]c2ccccc12	16µM[quencher]	.	?	?	.
COc1ccc(-c2[nH]c(-c3ccc(SC)cc3)nc2SCC(=O)Nc2nccs2)cc1	7.08µM[quencher]	.	.	?	.
CCOC(=O)CC1=NN(c2ccccc2)C(=O)C1	.	.	.	.	.
CC(C)(C)C(=O)[C@@H]1[C@@H]2C(=O)N(Cc3ccccc3)C(=O)[C@@H]2[C@H]2c3ccccc3C=CN12	.	/	.	?	.
Cc1ccc(S(=O)(=O)/N=C2\C=C(Nc3cccc(C(=O)O)c3)C(=O)c3ccccc32)c(C)c1	/	10µM	/	/	-42.6
CCC(=O)Nc1nc(-c2ccc3c(c2)OCCO3)cs1	.	.	.	?	.
